Measurements from the supplement of paper PMC4466140.

Biological target: AgAbp1
Assay: SPOT peptide array binding signal intensity (averaged, normalized) (arbitrary units (background-subtracted, floor 0; scale differs between SH3 domains)); higher = stronger binding of the SH3 domain to the peptide
Experimental: (§1)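 GST-tagged SH3 domains from S. cerevisiae (Sc), A. gossypii (Ag), C. albicans (Ca) and S. pombe (Sp) were incubated at 10 ug/ml overnight at 4 C on cellulose SPOT membranes carrying 292 synthetic 15-mer peptides mined from the S. cerevisiae proteome (cysteines replaced by serines). Binding was detected with anti-GST antibody, HRP secondary and chemiluminescence, quantified with Genespotter, and reported as normalized spot intensities averaged over biological replicates.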

Binder	SPOT peptide array binding signal intensity
GQYRRTIVIPRRFFT	24.5

Biological target: AgBbc1
Assay: as above
Experimental: as §1

Binder	SPOT peptide array binding signal intensity
GQYRRTIVIPRRFFT	25.5

Biological target: AgBem1-D1
Assay: as above
Experimental: as §1

Binder	SPOT peptide array binding signal intensity
GQYRRTIVIPRRFFT	52

Biological target: AgBzz1-D1
Assay: as above
Experimental: as §1

Binder	SPOT peptide array binding signal intensity
GQYRRTIVIPRRFFT	42.5

Biological target: AgBzz1-D2
Assay: as above
Experimental: as §1

Binder	SPOT peptide array binding signal intensity
GQYRRTIVIPRRFFT	21

Biological target: AgCyk3
Assay: as above
Experimental: as §1

Binder	SPOT peptide array binding signal intensity
GQYRRTIVIPRRFFT	42.5

Biological target: AgFus1
Assay: as above
Experimental: as §1

Binder	SPOT peptide array binding signal intensity
GQYRRTIVIPRRFFT	619

Biological target: AgHof1
Assay: as above
Experimental: as §1

Binder	SPOT peptide array binding signal intensity
GQYRRTIVIPRRFFT	68

Biological target: AgHse1
Assay: as above
Experimental: as §1

Binder	SPOT peptide array binding signal intensity
GQYRRTIVIPRRFFT	478

Biological target: AgLsb1
Assay: as above
Experimental: as §1

Binder	SPOT peptide array binding signal intensity
GQYRRTIVIPRRFFT	10

Biological target: AgLsb4
Assay: as above
Experimental: as §1

Binder	SPOT peptide array binding signal intensity
GQYRRTIVIPRRFFT	211

Biological target: AgMyo5
Assay: as above
Experimental: as §1

Binder	SPOT peptide array binding signal intensity
GQYRRTIVIPRRFFT	2.25

Biological target: AgNbp2
Assay: as above
Experimental: as §1

Binder	SPOT peptide array binding signal intensity
GQYRRTIVIPRRFFT	56.5

Biological target: AgRvs167
Assay: as above
Experimental: as §1

Binder	SPOT peptide array binding signal intensity
GQYRRTIVIPRRFFT	14.8

Biological target: AgSho1
Assay: as above
Experimental: as §1

Binder	SPOT peptide array binding signal intensity
GQYRRTIVIPRRFFT	255

Biological target: AgSla1-D1-D2
Assay: as above
Experimental: as §1

Binder	SPOT peptide array binding signal intensity
GQYRRTIVIPRRFFT	763

Biological target: AgSla1-D3
Assay: as above
Experimental: as §1

Binder	SPOT peptide array binding signal intensity
GQYRRTIVIPRRFFT	11

Biological target: CaAbp1-D1
Assay: as above
Experimental: as §1

Binder	SPOT peptide array binding signal intensity
GQYRRTIVIPRRFFT	168

Biological target: CaAbp1-D2
Assay: as above
Experimental: as §1

Binder	SPOT peptide array binding signal intensity
GQYRRTIVIPRRFFT	172

Biological target: CaBbc1
Assay: as above
Experimental: as §1

Binder	SPOT peptide array binding signal intensity
GQYRRTIVIPRRFFT	128

Biological target: CaBem1-D1
Assay: as above
Experimental: as §1

Binder	SPOT peptide array binding signal intensity
GQYRRTIVIPRRFFT	24.5

Biological target: CaBzz1-D1
Assay: as above
Experimental: as §1

Binder	SPOT peptide array binding signal intensity
GQYRRTIVIPRRFFT	60

Biological target: CaBzz1-D2
Assay: as above
Experimental: as §1

Binder	SPOT peptide array binding signal intensity
GQYRRTIVIPRRFFT	45

Biological target: CaCyk3
Assay: as above
Experimental: as §1

Binder	SPOT peptide array binding signal intensity
GQYRRTIVIPRRFFT	81

Biological target: CaFus1
Assay: as above
Experimental: as §1

Binder	SPOT peptide array binding signal intensity
GQYRRTIVIPRRFFT	2340

Biological target: CaHof1
Assay: as above
Experimental: as §1

Binder	SPOT peptide array binding signal intensity
GQYRRTIVIPRRFFT	5

Biological target: CaHse1
Assay: as above
Experimental: as §1

Binder	SPOT peptide array binding signal intensity
GQYRRTIVIPRRFFT	45.8

Biological target: CaLsb1
Assay: as above
Experimental: as §1

Binder	SPOT peptide array binding signal intensity
GQYRRTIVIPRRFFT	7

Biological target: CaLsb4
Assay: as above
Experimental: as §1

Binder	SPOT peptide array binding signal intensity
GQYRRTIVIPRRFFT	94.5

Biological target: CaMyo5
Assay: as above
Experimental: as §1

Binder	SPOT peptide array binding signal intensity
GQYRRTIVIPRRFFT	46.5

Biological target: CaNbp2
Assay: as above
Experimental: as §1

Binder	SPOT peptide array binding signal intensity
GQYRRTIVIPRRFFT	564

Biological target: CaRvs167
Assay: as above
Experimental: as §1

Binder	SPOT peptide array binding signal intensity
GQYRRTIVIPRRFFT	191

Biological target: CaRvs167-3
Assay: as above
Experimental: as §1

Binder	SPOT peptide array binding signal intensity
GQYRRTIVIPRRFFT	1390

Biological target: CaSho1
Assay: as above
Experimental: as §1

Binder	SPOT peptide array binding signal intensity
GQYRRTIVIPRRFFT	1460

Biological target: CaSla1-D1-D2
Assay: as above
Experimental: as §1

Binder	SPOT peptide array binding signal intensity
GQYRRTIVIPRRFFT	60

Biological target: CaSla1-D3
Assay: as above
Experimental: as §1

Binder	SPOT peptide array binding signal intensity
GQYRRTIVIPRRFFT	89.8

Biological target: ScAbp1
Assay: as above
Experimental: as §1

Binder	SPOT peptide array binding signal intensity
GQYRRTIVIPRRFFT	71

Biological target: ScBbc1
Assay: as above
Experimental: as §1

Binder	SPOT peptide array binding signal intensity
GQYRRTIVIPRRFFT	2.5

Biological target: ScBem1-D1
Assay: as above
Experimental: as §1

Binder	SPOT peptide array binding signal intensity
GQYRRTIVIPRRFFT	9

Biological target: ScBzz1-D1
Assay: as above
Experimental: as §1

Binder	SPOT peptide array binding signal intensity
GQYRRTIVIPRRFFT	17.5

Biological target: ScBzz1-D2
Assay: as above
Experimental: as §1

Binder	SPOT peptide array binding signal intensity
GQYRRTIVIPRRFFT	78

Biological target: ScCyk3
Assay: as above
Experimental: as §1

Binder	SPOT peptide array binding signal intensity
GQYRRTIVIPRRFFT	108

Biological target: ScFus1
Assay: as above
Experimental: as §1

Binder	SPOT peptide array binding signal intensity
GQYRRTIVIPRRFFT	898

Biological target: ScHof1
Assay: as above
Experimental: as §1

Binder	SPOT peptide array binding signal intensity
GQYRRTIVIPRRFFT	4.75

Biological target: ScHse1
Assay: as above
Experimental: as §1

Binder	SPOT peptide array binding signal intensity
GQYRRTIVIPRRFFT	995

Biological target: ScLsb1
Assay: as above
Experimental: as §1

Binder	SPOT peptide array binding signal intensity
GQYRRTIVIPRRFFT	10.2

Biological target: ScLsb2
Assay: as above
Experimental: as §1

Binder	SPOT peptide array binding signal intensity
GQYRRTIVIPRRFFT	29

Biological target: ScLsb3
Assay: as above
Experimental: as §1

Binder	SPOT peptide array binding signal intensity
GQYRRTIVIPRRFFT	210

Biological target: ScLsb4
Assay: as above
Experimental: as §1

Binder	SPOT peptide array binding signal intensity
GQYRRTIVIPRRFFT	33

Biological target: ScMyo3
Assay: as above
Experimental: as §1

Binder	SPOT peptide array binding signal intensity
GQYRRTIVIPRRFFT	12.5

Biological target: ScMyo5
Assay: as above
Experimental: as §1

Binder	SPOT peptide array binding signal intensity
GQYRRTIVIPRRFFT	10

Biological target: ScNbp2
Assay: as above
Experimental: as §1

Binder	SPOT peptide array binding signal intensity
GQYRRTIVIPRRFFT	346

Biological target: ScPex13
Assay: as above
Experimental: as §1

Binder	SPOT peptide array binding signal intensity
GQYRRTIVIPRRFFT	15.2

Biological target: ScRvs167
Assay: as above
Experimental: as §1

Binder	SPOT peptide array binding signal intensity
GQYRRTIVIPRRFFT	69.3

Biological target: ScSho1
Assay: as above
Experimental: as §1

Binder	SPOT peptide array binding signal intensity
GQYRRTIVIPRRFFT	1020

Biological target: ScSla1-D1-D2
Assay: as above
Experimental: as §1

Binder	SPOT peptide array binding signal intensity
GQYRRTIVIPRRFFT	205

Biological target: ScSla1-D3
Assay: as above
Experimental: as §1

Binder	SPOT peptide array binding signal intensity
GQYRRTIVIPRRFFT	54.5

Biological target: SpAbp1-D1
Assay: as above
Experimental: as §1

Binder	SPOT peptide array binding signal intensity
GQYRRTIVIPRRFFT	242

Biological target: SpBbc1
Assay: as above
Experimental: as §1

Binder	SPOT peptide array binding signal intensity
GQYRRTIVIPRRFFT	12.5

Biological target: SpBzz1-D1
Assay: as above
Experimental: as §1

Binder	SPOT peptide array binding signal intensity
GQYRRTIVIPRRFFT	107

Biological target: SpBzz1-D2
Assay: as above
Experimental: as §1

Binder	SPOT peptide array binding signal intensity
GQYRRTIVIPRRFFT	4.5

Biological target: SpCyk3
Assay: as above
Experimental: as §1

Binder	SPOT peptide array binding signal intensity
GQYRRTIVIPRRFFT	21

Biological target: SpHof1
Assay: as above
Experimental: as §1

Binder	SPOT peptide array binding signal intensity
GQYRRTIVIPRRFFT	186

Biological target: SpHof1-2
Assay: as above
Experimental: as §1

Binder	SPOT peptide array binding signal intensity
GQYRRTIVIPRRFFT	50

Biological target: SpHof1-3
Assay: as above
Experimental: as §1

Binder	SPOT peptide array binding signal intensity
GQYRRTIVIPRRFFT	321

Biological target: SpHse1
Assay: as above
Experimental: as §1

Binder	SPOT peptide array binding signal intensity
GQYRRTIVIPRRFFT	573

Biological target: SpLsb1
Assay: as above
Experimental: as §1

Binder	SPOT peptide array binding signal intensity
GQYRRTIVIPRRFFT	5

Biological target: SpLsb4
Assay: as above
Experimental: as §1

Binder	SPOT peptide array binding signal intensity
GQYRRTIVIPRRFFT	131

Biological target: SpMyo1
Assay: as above
Experimental: as §1

Binder	SPOT peptide array binding signal intensity
GQYRRTIVIPRRFFT	4.75

Biological target: SpNbp2
Assay: as above
Experimental: as §1

Binder	SPOT peptide array binding signal intensity
GQYRRTIVIPRRFFT	287

Biological target: SpPex13
Assay: as above
Experimental: as §1

Binder	SPOT peptide array binding signal intensity
GQYRRTIVIPRRFFT	79.5

Biological target: SpRvs167
Assay: as above
Experimental: as §1

Binder	SPOT peptide array binding signal intensity
GQYRRTIVIPRRFFT	43

Biological target: SpSla1-D1-D2
Assay: as above
Experimental: as §1

Binder	SPOT peptide array binding signal intensity
GQYRRTIVIPRRFFT	6

Biological target: SpSla1-D3
Assay: as above
Experimental: as §1

Binder	SPOT peptide array binding signal intensity
GQYRRTIVIPRRFFT	47
